# Test results taken from ChEMBL document CHEMBL2218924, “A broad activity screen in support of a chemogenomic map for kinase signalling research and drug discovery” (Biochem J, 2013).
# How the values were obtained:
# [1] = target: T1, Ephrin type-A receptor 3 (Homo sapiens) (UniProt P29320); details: at 10 µM
# T1 sequence (whole entry): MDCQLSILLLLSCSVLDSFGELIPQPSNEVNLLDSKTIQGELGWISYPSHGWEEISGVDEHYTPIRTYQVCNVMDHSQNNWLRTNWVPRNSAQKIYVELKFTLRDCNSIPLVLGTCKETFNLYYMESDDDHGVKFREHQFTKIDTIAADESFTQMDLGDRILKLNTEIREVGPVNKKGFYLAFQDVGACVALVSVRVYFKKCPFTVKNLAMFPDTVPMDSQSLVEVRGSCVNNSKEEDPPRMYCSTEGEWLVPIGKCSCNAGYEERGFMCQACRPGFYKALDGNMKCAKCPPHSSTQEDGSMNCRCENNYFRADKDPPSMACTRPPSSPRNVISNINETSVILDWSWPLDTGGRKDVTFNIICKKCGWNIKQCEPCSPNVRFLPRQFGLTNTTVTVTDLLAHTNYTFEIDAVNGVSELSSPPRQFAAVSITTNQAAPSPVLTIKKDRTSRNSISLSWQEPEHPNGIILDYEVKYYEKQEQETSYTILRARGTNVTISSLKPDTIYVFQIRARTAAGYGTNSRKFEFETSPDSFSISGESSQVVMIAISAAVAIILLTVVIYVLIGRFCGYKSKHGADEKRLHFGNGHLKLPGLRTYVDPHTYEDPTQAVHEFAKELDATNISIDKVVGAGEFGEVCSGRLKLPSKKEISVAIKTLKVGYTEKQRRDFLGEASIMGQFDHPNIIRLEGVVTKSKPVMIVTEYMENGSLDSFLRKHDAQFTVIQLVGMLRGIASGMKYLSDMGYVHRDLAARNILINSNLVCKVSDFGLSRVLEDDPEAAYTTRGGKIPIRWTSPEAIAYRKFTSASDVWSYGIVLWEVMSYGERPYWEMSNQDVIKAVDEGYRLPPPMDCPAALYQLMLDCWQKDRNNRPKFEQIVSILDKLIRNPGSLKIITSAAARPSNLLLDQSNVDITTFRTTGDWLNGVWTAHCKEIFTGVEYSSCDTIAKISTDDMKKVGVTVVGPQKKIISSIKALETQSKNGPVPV
# [2] = target: Ephrin type-A receptor 7 (Homo sapiens) (UniProt Q15375); details: at 1 µM
# Ephrin type-A receptor 7 (Homo sapiens), sequence (Q15375 28-998 limits assumed): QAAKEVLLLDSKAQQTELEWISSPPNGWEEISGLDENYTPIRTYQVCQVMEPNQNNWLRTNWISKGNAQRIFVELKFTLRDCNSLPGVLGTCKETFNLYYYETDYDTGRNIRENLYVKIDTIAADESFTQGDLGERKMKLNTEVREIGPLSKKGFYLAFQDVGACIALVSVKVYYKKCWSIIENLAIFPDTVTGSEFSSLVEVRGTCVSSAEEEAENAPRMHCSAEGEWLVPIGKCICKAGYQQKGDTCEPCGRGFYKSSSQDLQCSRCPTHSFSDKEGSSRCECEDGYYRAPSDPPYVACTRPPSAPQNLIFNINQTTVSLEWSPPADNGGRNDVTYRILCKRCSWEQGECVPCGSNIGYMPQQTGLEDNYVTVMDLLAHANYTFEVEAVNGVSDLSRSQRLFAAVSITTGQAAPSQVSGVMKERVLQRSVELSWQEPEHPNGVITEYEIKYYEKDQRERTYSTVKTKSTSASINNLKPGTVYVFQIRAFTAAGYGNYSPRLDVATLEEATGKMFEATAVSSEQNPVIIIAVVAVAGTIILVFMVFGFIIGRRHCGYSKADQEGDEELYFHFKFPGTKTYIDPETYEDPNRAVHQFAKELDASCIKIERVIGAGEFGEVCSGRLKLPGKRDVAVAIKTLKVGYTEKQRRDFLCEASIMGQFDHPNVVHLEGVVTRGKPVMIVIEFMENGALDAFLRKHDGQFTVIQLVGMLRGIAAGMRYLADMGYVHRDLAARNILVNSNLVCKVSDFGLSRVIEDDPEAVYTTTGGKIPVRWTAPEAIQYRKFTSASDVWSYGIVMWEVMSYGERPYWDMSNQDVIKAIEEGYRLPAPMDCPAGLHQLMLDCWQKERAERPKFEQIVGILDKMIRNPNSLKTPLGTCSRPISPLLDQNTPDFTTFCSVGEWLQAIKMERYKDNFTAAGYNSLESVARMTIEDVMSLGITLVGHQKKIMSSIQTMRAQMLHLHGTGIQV
# [3] = target: Ephrin type-A receptor 7 (Homo sapiens) (UniProt Q15375); details: at 10 µM
# [4] = target: T2, Ephrin type-B receptor 1 (Homo sapiens) (UniProt P54762); details: at 1 µM
# T2 sequence (whole entry): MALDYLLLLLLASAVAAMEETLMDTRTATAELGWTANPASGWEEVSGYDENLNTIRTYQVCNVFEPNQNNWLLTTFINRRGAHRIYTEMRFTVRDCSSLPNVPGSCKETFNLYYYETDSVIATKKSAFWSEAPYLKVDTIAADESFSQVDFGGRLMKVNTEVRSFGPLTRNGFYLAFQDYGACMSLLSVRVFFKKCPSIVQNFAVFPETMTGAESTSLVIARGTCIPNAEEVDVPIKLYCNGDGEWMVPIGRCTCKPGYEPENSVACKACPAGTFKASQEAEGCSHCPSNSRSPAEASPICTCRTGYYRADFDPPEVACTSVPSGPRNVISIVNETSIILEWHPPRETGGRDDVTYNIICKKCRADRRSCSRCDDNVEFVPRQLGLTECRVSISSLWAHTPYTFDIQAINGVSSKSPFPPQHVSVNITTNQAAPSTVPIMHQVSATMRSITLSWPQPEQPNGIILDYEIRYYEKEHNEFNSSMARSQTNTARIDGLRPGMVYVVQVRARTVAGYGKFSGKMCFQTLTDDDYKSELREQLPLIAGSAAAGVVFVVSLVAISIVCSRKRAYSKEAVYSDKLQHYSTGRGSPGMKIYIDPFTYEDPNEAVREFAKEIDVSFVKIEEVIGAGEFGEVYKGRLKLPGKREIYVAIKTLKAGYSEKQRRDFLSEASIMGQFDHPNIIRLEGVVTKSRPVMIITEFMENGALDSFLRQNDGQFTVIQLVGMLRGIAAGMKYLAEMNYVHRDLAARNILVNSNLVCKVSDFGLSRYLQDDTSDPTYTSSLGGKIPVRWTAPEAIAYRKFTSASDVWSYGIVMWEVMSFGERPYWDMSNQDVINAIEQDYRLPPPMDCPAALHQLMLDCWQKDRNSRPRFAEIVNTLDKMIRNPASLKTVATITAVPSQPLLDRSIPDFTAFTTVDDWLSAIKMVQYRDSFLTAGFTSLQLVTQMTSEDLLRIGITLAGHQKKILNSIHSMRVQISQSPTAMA
# [5] = target: T2, Ephrin type-B receptor 1 (Homo sapiens); details: at 10 µM
# [6] = target: T3, Ephrin type-B receptor 2 (Homo sapiens) (UniProt P29323); details: at 1 µM
# T3 sequence (whole entry): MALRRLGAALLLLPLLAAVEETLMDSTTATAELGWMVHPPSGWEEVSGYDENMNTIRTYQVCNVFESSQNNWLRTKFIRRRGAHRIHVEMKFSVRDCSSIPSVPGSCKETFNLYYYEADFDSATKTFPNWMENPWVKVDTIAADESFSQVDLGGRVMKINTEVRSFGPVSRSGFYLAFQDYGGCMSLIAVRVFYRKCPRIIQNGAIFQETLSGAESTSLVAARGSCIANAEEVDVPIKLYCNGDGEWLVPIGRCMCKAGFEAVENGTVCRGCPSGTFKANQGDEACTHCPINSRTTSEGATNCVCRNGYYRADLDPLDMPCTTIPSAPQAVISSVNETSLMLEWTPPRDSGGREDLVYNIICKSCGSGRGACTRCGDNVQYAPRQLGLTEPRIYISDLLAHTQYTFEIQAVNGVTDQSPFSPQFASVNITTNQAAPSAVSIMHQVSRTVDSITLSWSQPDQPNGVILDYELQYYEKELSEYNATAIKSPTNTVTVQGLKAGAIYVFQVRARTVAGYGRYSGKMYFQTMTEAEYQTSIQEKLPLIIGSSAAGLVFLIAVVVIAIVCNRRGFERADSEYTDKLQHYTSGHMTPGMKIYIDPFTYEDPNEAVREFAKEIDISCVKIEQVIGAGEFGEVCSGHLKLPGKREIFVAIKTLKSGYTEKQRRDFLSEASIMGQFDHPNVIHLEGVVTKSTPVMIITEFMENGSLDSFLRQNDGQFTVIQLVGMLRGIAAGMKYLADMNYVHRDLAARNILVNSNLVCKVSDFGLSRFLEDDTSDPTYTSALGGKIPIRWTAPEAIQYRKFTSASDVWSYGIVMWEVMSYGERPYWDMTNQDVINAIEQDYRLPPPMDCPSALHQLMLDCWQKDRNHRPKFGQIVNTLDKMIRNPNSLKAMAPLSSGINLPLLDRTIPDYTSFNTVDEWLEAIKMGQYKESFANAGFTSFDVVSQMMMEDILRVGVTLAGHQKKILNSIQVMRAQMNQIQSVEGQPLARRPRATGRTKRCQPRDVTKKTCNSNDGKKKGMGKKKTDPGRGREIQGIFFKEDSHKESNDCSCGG
# [7] = target: T3, Ephrin type-B receptor 2 (Homo sapiens); details: at 10 µM
# [8] = target: T4, Ephrin type-B receptor 3 (Homo sapiens) (UniProt P54753); details: at 1 µM
# T4 sequence (whole entry): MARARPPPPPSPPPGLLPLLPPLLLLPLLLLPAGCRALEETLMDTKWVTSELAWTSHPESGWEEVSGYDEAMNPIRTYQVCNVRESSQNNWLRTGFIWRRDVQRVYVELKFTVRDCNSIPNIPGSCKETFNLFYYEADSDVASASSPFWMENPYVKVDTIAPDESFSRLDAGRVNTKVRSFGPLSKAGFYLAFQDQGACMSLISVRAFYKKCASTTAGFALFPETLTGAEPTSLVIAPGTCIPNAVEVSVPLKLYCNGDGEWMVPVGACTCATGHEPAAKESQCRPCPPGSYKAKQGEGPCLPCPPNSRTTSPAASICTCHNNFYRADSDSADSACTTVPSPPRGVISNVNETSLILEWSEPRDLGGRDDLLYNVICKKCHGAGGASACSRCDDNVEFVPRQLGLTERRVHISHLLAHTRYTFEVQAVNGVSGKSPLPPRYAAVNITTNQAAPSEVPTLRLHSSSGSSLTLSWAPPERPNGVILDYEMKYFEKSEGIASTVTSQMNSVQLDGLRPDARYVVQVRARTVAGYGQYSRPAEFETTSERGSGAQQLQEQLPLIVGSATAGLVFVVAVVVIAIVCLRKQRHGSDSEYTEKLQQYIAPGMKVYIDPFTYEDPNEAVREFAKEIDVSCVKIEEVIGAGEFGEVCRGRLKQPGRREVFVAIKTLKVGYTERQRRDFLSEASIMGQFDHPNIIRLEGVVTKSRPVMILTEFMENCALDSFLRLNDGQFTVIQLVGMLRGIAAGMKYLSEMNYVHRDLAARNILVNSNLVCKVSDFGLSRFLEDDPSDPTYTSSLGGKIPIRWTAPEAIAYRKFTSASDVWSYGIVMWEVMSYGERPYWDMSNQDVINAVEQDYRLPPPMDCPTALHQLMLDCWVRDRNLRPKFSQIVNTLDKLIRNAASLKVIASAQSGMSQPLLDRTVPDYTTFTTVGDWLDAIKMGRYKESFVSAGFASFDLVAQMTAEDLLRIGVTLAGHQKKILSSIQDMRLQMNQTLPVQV
# [9] = target: T4, Ephrin type-B receptor 3 (Homo sapiens); details: at 10 µM
# [10] = target: T5, Ephrin type-B receptor 4 (Homo sapiens) (UniProt P54760); details: at 1 µM
# T5 sequence (whole entry): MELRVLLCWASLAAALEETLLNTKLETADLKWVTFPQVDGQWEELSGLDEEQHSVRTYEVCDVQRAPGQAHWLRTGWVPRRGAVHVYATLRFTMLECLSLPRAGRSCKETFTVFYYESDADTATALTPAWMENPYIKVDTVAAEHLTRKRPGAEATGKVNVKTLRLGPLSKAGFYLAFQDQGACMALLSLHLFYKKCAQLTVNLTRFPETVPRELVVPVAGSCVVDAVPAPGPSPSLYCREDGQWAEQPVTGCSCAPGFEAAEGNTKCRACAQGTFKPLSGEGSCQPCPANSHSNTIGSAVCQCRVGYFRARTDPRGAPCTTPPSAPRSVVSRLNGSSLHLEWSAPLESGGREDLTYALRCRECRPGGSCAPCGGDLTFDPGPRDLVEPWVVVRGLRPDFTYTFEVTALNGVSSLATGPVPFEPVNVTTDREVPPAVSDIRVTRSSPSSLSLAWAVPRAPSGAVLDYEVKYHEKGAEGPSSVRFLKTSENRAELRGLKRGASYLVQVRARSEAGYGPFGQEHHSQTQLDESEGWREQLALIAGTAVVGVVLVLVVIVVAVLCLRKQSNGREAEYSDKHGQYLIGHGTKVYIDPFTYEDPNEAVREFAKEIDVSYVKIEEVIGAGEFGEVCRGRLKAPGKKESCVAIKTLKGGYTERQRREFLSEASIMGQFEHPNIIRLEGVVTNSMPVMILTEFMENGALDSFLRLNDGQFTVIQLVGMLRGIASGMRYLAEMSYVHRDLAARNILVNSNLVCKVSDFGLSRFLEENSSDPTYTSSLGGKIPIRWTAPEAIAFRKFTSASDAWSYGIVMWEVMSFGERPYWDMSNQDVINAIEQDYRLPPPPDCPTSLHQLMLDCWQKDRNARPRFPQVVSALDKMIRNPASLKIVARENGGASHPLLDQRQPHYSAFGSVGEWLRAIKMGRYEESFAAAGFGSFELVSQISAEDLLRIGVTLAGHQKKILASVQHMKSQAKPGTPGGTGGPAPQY
# [11] = target: T5, Ephrin type-B receptor 4 (Homo sapiens); details: at 10 µM
# [12] = target: Receptor tyrosine-protein kinase erbB-4 (Homo sapiens) (UniProt Q15303); details: at 1 µM
# Receptor tyrosine-protein kinase erbB-4 (Homo sapiens), sequence (Q15303 whole entry): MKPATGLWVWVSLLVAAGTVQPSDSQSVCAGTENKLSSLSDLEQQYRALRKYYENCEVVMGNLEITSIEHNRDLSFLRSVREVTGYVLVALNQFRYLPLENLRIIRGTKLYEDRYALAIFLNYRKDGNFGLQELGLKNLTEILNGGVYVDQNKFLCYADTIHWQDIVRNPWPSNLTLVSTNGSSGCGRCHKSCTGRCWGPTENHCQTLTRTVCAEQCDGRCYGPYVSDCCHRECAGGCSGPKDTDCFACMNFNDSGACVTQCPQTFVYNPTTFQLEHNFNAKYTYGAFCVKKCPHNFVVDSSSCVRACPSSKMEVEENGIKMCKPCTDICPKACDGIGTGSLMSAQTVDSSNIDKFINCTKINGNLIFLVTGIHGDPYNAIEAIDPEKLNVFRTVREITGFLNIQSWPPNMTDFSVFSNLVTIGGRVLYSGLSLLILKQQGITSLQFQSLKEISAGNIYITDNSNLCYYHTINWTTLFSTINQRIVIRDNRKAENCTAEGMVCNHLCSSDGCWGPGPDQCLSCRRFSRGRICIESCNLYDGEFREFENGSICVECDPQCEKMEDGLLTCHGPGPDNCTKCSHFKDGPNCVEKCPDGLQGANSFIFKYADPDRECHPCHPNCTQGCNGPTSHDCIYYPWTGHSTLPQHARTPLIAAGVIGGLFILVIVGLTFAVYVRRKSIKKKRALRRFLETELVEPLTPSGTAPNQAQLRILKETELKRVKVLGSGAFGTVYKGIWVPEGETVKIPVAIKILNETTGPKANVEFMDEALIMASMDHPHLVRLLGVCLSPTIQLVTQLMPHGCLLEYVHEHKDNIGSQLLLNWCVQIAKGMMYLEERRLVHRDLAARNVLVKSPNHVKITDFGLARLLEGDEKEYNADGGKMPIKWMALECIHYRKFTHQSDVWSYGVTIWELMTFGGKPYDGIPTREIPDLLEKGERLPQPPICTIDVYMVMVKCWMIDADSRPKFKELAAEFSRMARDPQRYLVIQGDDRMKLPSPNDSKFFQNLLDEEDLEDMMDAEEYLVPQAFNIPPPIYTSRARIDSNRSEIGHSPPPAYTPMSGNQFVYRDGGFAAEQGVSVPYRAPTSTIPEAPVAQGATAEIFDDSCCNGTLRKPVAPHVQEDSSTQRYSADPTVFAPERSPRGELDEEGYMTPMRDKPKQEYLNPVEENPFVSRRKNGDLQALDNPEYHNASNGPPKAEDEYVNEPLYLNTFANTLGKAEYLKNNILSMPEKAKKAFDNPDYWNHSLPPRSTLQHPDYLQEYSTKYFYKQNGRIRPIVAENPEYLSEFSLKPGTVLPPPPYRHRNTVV
# [13] = target: Receptor tyrosine-protein kinase erbB-4 (Homo sapiens) (UniProt Q15303); details: at 10 µM
# [14] = target: Focal adhesion kinase 1 (Homo sapiens) (UniProt Q05397); details: at 1 µM
# Focal adhesion kinase 1 (Homo sapiens), sequence (Q05397 2-1052 limits assumed): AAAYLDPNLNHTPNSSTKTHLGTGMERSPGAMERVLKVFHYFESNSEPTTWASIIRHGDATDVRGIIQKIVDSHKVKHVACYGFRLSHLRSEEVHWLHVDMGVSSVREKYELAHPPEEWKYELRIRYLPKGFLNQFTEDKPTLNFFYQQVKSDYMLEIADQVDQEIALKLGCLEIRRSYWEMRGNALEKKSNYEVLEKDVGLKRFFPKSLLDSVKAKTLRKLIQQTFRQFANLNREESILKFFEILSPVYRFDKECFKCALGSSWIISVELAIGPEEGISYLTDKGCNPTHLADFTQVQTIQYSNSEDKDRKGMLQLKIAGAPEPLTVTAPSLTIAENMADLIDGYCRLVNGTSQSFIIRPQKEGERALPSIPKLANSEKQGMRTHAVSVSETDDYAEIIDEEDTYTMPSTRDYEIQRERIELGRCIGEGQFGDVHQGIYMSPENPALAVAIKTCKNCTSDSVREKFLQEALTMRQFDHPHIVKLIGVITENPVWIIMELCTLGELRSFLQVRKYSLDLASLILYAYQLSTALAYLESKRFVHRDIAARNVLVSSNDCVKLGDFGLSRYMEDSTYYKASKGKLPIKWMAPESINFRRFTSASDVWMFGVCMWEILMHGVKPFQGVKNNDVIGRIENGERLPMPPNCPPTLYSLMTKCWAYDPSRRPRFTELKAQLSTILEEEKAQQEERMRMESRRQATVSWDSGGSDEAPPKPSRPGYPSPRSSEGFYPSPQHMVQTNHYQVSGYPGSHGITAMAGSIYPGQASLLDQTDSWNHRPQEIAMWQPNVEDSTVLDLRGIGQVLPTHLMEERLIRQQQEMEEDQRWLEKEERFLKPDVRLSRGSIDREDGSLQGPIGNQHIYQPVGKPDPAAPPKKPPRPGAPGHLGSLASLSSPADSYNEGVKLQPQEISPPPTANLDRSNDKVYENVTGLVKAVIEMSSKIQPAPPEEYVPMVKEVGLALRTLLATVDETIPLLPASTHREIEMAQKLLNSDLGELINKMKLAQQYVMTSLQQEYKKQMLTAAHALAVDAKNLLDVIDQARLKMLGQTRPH
# [15] = target: Ephrin type-A receptor 4 (Homo sapiens) (UniProt P54764); details: at 1 µM
# [16] = target: Ephrin type-A receptor 4 (Homo sapiens) (UniProt P54764); details: at 10 µM
# [17] = target: Ephrin type-A receptor 5 (Homo sapiens) (UniProt P54756); details: at 1 µM
# Ephrin type-A receptor 5 (Homo sapiens), sequence (P54756 whole entry): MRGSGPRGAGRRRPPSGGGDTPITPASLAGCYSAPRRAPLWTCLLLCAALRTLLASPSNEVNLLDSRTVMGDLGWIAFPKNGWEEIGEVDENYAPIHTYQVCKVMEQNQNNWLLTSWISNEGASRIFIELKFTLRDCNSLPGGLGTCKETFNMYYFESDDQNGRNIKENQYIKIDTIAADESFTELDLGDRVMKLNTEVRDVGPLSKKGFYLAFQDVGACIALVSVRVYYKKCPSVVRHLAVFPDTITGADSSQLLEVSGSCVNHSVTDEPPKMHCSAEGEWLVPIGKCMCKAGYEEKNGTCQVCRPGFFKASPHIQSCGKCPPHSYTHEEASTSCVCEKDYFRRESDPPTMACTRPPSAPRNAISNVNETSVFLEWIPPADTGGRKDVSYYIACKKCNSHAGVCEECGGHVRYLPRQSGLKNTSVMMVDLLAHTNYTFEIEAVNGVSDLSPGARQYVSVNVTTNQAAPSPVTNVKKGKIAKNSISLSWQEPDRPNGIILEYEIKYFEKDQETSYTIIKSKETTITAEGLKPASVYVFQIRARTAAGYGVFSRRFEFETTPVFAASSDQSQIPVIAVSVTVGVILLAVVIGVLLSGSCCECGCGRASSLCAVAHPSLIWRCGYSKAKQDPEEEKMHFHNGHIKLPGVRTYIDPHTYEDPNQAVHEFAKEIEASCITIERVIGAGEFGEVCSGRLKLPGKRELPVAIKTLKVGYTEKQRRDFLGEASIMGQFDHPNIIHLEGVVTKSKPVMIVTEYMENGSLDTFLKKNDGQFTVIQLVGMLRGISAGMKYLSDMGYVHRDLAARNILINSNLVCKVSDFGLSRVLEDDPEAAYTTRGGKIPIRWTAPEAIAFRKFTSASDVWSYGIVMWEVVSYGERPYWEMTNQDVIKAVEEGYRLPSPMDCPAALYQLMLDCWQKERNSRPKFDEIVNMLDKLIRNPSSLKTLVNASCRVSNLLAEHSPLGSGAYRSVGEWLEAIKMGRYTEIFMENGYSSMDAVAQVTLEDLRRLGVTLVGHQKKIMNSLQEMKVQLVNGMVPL
# [18] = target: Ephrin type-A receptor 5 (Homo sapiens) (UniProt P54756); details: at 10 µM
SMILES,residual activity [1],residual activity [2],residual activity [3],residual activity [4],residual activity [5],residual activity [6],residual activity [7],residual activity [8],residual activity [9],residual activity [10],residual activity [11],residual activity [12],residual activity [13],residual activity [14],residual activity [15],residual activity [16],residual activity [17],residual activity [18]
COc1ccc2c(c[n+](C)c3c4cc5c(cc4ccc23)OCO5)c1OC,92%,94%,79%,89%,91%,121%,121%,126% (inactive),133%,94%,119%,96%,79%,140%,,,,
CCc1nc(-c2ccc(OC)cc2)[nH]c1-c1ccncc1,,114%,100%,,,120%,115%,110% (inactive),111%,112%,101%,,108%,115%,114%,109%,116%,104%
